Assay outcomes (PubChem BioAssay)
Statin myotox sup: suppressors of simvastatin-induced myotoxicity in C2C12 myotubes; ATP luminescence, 48 h; scaled: DMSO 0, geranylgeraniol control 100; rescue of ATP level, % at 7.49 µM; hit rate 0.78% among 330,000; AID 602340;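 active = mean ATP rescue above about 67%, or every replicate alone reaching that limit, limit read from the data, passing the limit was not always enough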;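 also: myotubes were challenged with 10 µM simvastatin during compound exposure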
AI-2 QS mod: Vibrio harveyi AI-2 quorum sensing modulation; Vibrio harveyi JMH597 AI-2 luminescence/OD600 ratio, 9 h; stronger effect = lower value; strain lacks LuxN and CqsS sensors; 0 = neutral-control median; activity change, % at 7.5 µM; hit rate 0.4% among 300,000; in the data active = activity change below about -75%, passing the limit was not always enough;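 also: luminescence divided by OD600 gain over 9 h not by final OD600 alone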
Rce1 inh: blocks yeast Ras-converting enzyme | hit rate 0.27% among 290,000 | Q03530 | calls only | yeast membranes, quenched prenylated peptide cleavage fluorescence;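 active = fall in fluorescence gain of 50% or more versus controls, with final raw signal at or below 3038400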;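 also: plate controls were neutral control wells for no effect and wells lacking membranes for full effect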
Target sequence (Q03530 whole entry, looked up): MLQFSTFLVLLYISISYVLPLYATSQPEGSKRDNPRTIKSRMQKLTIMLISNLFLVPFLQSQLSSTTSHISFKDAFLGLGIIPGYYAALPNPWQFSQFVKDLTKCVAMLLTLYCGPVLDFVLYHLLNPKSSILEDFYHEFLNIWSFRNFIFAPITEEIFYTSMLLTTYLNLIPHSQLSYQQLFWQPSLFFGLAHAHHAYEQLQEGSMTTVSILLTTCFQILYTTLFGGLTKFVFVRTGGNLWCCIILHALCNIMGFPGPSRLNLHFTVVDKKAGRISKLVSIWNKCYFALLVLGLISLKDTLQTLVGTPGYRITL
HIF activator: HIF pathway transcriptional activation | hit rate 0.32% among 300,000 | AID 1910 | U2OS HRE-luciferase reporter, luminescence; normalized: DMSO 0%, desferrioxamine 100% | activation, % at 7.5 µM (by protocol);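 active = mean activation of at least 10% of the iron chelator positive control signal, with at least half of replicates also reaching 10%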
PGC1a acetyl inh: modulators of PGC1a acetylation. U2OS PGC1a acetylation, AlphaScreen anti-acetyl-lysine; with virally co-expressed GCN5 acetyltransferase. inhibition, % at 15.6 µM. hit rate 0.17% among 350,000;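 active = every replicate shows inhibition of at least 40%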;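 also: 0% = neutral control wells and 100% = positive control wells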
An asterisk follows results filed as active; i = inactive; · = no result given; + = active, no number; ! = a repeat was not active. This is a sample that favours compounds with a hit; in the whole collection about 1.3% have one here.

SMILES	Statin myotox sup	AI-2 QS mod	Rce1 inh	HIF activator	PGC1a acetyl inh
COCCOC(=O)N1C(=O)[C@@]2(c3cc(C#Cc4ccc(OC)cc4)ccc31)[C@H](C(=O)N1CCc3cc(OC)c(OC)cc3C1)[C@H]1C(=O)O[C@H](c3ccccc3)[C@H](c3ccccc3)N1[C@@H]2c1ccc(OCCO)cc1	·	·	·	·	4
N=c1oc2ccccc2cc1-c1nc2ccccc2c(=O)[nH]1	92*	0	i	0	-8
N#Cc1nc(-c2ccccc2F)oc1NCc1cccc2c1OCO2	18	-87*	i	0	6
S=C(N/N=C/c1cccc2ccccc12)Nc1cccc(Cl)c1	-11	-6	i	220*	-8
Cc1ccc(S(=O)(=O)N(C)C[C@@H]2Oc3ccc(NC(=O)c4ccncc4)cc3CC(=O)N([C@@H](C)CO)C[C@@H]2C)cc1	-13	·	·	·	0
O=C(NCC[C@H]1CC[C@H](NS(=O)(=O)c2ccc(Cl)cc2)[C@@H](CO)O1)Nc1ccc(F)cc1	·	·	·	·	-14
COc1ccc(CCNC(=O)C(=O)NCc2ccccn2)cc1	10	-79*	i	0	-12
CCN1CCCC1CNC(=O)c1c(O)c2c([nH]c1=O)CCCC2 (configuration not stated)	119*	-1	i	2	11
O=C(Cc1ccccn1)NCC[C@@H]1CC[C@@H](NC(=O)Nc2ccc(C(F)(F)F)cc2)[C@@H](CO)O1	-2	·	·	·	45*
COCC(=O)Nc1ccc2c(c1)C(=O)N(C)[C@@H]1CC[C@H](CC(=O)NCc3ccccc3)O[C@@H]1CO2	-7	·	·	·	6
O=C(c1ccc2c(c1)OCO2)N1CC2(C1)[C@@H](c1ccccc1)[C@@H](CO)N2C(=O)C1CCC1	·	·	·	·	6
C[C@H]1CCCCO[C@@H](CN(C)C(=O)CCCN(C)C)[C@@H](C)CN([C@@H](C)CO)C(=O)c2cc(NS(C)(=O)=O)ccc2O1	22	·	·	·	-7
CCC(=O)N1C[C@@H](C)[C@H](OC)CN(C)C(=O)c2cc(NC(=O)CC(F)(F)F)ccc2OC[C@@H]1C	·	·	·	·	-3
COc1ccccc1-c1cc(C(F)(F)F)n2ncc(S(=O)(=O)c3ccccc3)c2n1	5	11	+	0	-9
C[C@]1(C2CCCC2)Cc2cc(OCC(=O)O)c(Cl)c(Cl)c2C1=O	-7	20	i	0	2
C=CCn1c(SCC(=O)Nc2cccc(C)c2)nnc1-c1cnccn1	-5	2	i	0	1
CCC(C)(CC(=O)O)CC(=O)Nc1cc(C(F)(F)F)cc(C(F)(F)F)c1 (configuration not stated)	-4	51	·	0	68*
O=C(/C=C/c1cccs1)c1ccc(NC(=O)c2cccc(Br)c2)cc1	-22	3	i	3	48*
Cc1cc2nc(/C=C/c3nc4cc(C)c(C)cc4[nH]3)[nH]c2cc1C	-6	20	i	-5	-5
CCOC(=O)C1(C)NC(c2ccc(N(C)C)cc2)C2C(=O)N(c3ccc(OC)cc3)C(=O)C21 (configuration not stated)	115*	12	i	-1	3
CCC(=O)NCCc1c[nH]c2ccccc12	3	4	i	0	0
CCOC(=O)c1sc(=S)n(-c2ccccc2)c1C	·	6	i	19*	-1
S=c1nc[nH]c2nc[nH]c12	-11	-154*	i	3	19
CC(C)c1ccc(NC(=O)CCc2ccccc2)cc1	-44	-39	i	12*	·
CCN(CC)C(=O)c1[nH]cnc1C(=O)N[C@@H](CC(C)C)C(=O)OC(C)(C)C	-4	31	i	0	·
SMILES	Statin myotox sup	AI-2 QS mod	Rce1 inh	HIF activator	PGC1a acetyl inh
CCOC(=O)c1c(C)oc2c1C(=O)c1ccccc1C2=O	·	16	i	1	·
Clc1ccc(OCc2cc(-c3ccccc3)no2)c(Cl)c1	-5	26	·	0	-4
C[C@H]1CN([C@@H](C)CO)C(=O)c2cccc(NS(=O)(=O)c3ccc(F)cc3)c2O[C@@H]1CN(C)Cc1ccc(Oc2ccccc2)cc1	22	·	·	·	-11
Cc1ccc(NC(=O)COC(=O)c2ccc([N+](=O)[O-])s2)c(C)c1	·	19	i	0	·
CO[C@H]1CN(C)C(=O)c2ccc(NS(C)(=O)=O)cc2OC[C@@H](C)N(C)C[C@@H]1C	9	·	·	·	16
CN(CC1CCCO1)S(=O)(=O)c1ccc(C(=O)Nc2nccs2)cc1 (configuration not stated)	-15	33	i	279*	1
COc1ccc(NC(=O)Nc2ccc3c(c2)CC(=O)N([C@@H](C)CO)C[C@@H](C)[C@@H](CN(C)C(=O)Nc2cccc4ccccc24)O3)cc1	-12	·	·	·	3
Cc1ccccc1OCCCC(=O)Nc1ccc2c(c1)OCO2	-4	38	i	0	1
O=[N+]([O-])c1ccc(NN=Cc2cccc(O)c2)nc1	14	·	·	·	-21
O=c1[nH]c(=O)c2[nH]c(=S)[nH]c2[nH]1	0	·	·	·	60*
C[C@@H]1CN([C@@H](C)CO)C(=O)c2cc(NC(=O)CCN3CCOCC3)ccc2O[C@@H]1CN(C)Cc1ccc(C(=O)O)cc1	-7	·	·	·	5
CCOC(=O)c1[nH]c2ccc(OC)cc2c1NC(=O)CN1CCC2(CC1)OCCO2	-1	-9	+	0	14
COc1cccc(S(=O)(=O)N(C)C[C@H]2Oc3cc(C#CCC(C)C)ccc3S(=O)(=O)N([C@H](C)CO)C[C@H]2C)c1	-13	·	·	·	7
CCC/C(=C1/c2ccccc2C(=O)N1c1ccccc1)c1ccc(O[C@@H]2CCCCO2)cc1	-3	·	·	·	-17
COC(=O)c1cc(=O)n(Cc2ccco2)c(=Nc2ccc(F)c(Cl)c2)s1	6	9	i	0	·
CCOCc1[nH]c(=S)[nH]c(=O)c1Cc1ccc(OCC)cc1	·	-42	i	0	-5
C=CCOc1cc(C)nc(-c2ccccc2O)n1	-2	9	i	0	2
CCNC(=O)[C@H]1[C@H](CO)[C@H]2Cn3c(ccc(-c4cccc(C(=O)N(C)C)c4)c3=O)[C@@H]1N2	·	·	·	·	21
O=C(C1CCCC1)N1CC2(C1)[C@H](c1ccccc1)[C@@H](CO)N2CC1CC1	·	·	·	·	-12
CC1=N/C(=C\c2ccc(OC(C)C)cc2)C(=O)N1c1ccc(C(=O)O)cc1	-2	-83*	·	0	0
CO[C@H]1CC[C@H]2CCN(C)C(=O)[C@H](C)[C@H](OC)CN(C)C(=O)c3cc(C#N)ccc3OC[C@@H]1O2	-6	·	·	·	6
O=C(N/N=C/c1cc(Br)ccc1OC(=O)c1ccc(Br)cc1)c1ccncc1	·	-4	i	19*	10
O=C1CN(C(=O)NCC(=O)N2CCCC2)c2ccccc2N1	-1	-5	+	0	4
C=CCn1c(=O)[nH]c(=O)c2c(N)c(C(=O)c3ccc(OC)cc3)sc21	135*	·	·	·	14
COc1ccc(-c2[nH]ncc2-c2ccc3c(c2)OCCO3)c(O)c1	·	44	i	3	53*
COc1ccc(-c2cc3ccc(OCC(C)=O)cc3oc2=O)cc1OC	-11	11	i	3	-26
